Laboratory results from PubChem BioAssay (NCATS).
Values joined by “and” are separate entries in the source; they are usually repeats but may differ in a detail not shown here. Equal entries are not always repeated. Inconclusive results are not listed. For some assays here: Results with a measured potency or affinity are listed apart. Active and inactive are the calls of the source.

Key:
[1] = Ebola virus entry assay, green fluorescence channel
[2] = Ebola virus entry assay, blue channel fluorescence
[3] = Ebola virus entry assay, green fluorescence channel; remark: listed apart in the source
[4] = Ebola virus entry assay, ratio channel readout
[5] = Ebola virus entry assay, blue channel fluorescence; remark: listed apart in the source
[6] = Ebola virus entry assay, ratio channel
[7] = Ebola virus entry assay, green channel fluorescence
[8] = Ebola virus entry assay, reporter ratio channel; AC50: Channel type: primary unless noted; outcome: Channel type: primary unless noted
[9] = qHTS Assay for Identifying Gametocytocidal Compounds (AID 743244; active = well fitted curve in the direction sought with a large enough effect; an effect the other way counts as inactive or inconclusive;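 also: % is scaled to controls: 0 for no effect and ±100 for the full control effect; actives lower the fluorescent signal which means gametocytes are killed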); conditions: P. falciparum 3D7 stage III-V gametocytes, alamarBlue, 72 h; max response: stronger effect = lower value
How it was run: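 A resazurin-based viability read-out was applied to mature P. falciparum gametocytes: 72 h compound treatment, then 24 h dye incubation, with falling fluorescence signalling gametocytocidal effect.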

[10] = qHTS profiling of the MIPE4 collection as inhibitors of Plasmodium falciparum (3D7) proliferation (AID 743344);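 also: scaled between DMSO vehicle wells and 0.29 µM artemisinin as full inhibition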; conditions: P. falciparum 3D7 in erythrocytes, SYBR Green DNA fluorescence, 72 h; at 28.5 µM (top of the series) unless noted
How it was run: (§1)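 Erythrocytes infected with P. falciparum (0.3% parasitemia, 2.5% hematocrit) incubated with compounds 72 h at 37 C, 5% CO2. Lysis with saponin/Triton buffer containing SYBR Green I, overnight at room temperature in the dark; DNA fluorescence (485/535 nm) normalised to 0.29 uM artemisinin and DMSO.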

[11] = qHTS profiling of the MIPE4 collection as inhibitors of Plasmodium falciparum (DD2) proliferation (AID 743345); conditions: P. falciparum Dd2 in erythrocytes, SYBR Green DNA, 72 h; at 28.5 µM (top of the series) unless noted
How it was run: as §1

[12] = qHTS profiling of the MIPE4 collection as inhibitors of Plasmodium falciparum (DD2) proliferation (Rep 2) (AID 743346); conditions: P. falciparum Dd2 in erythrocytes, SYBR Green DNA, 72 h; at 28.5 µM (top of the series) unless noted
How it was run: as §1

[13] = qHTS profiling of the MIPE4 collection as inhibitors of Plasmodium falciparum (HB3) proliferation (AID 743347);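 also: plate controls were DMSO vehicle wells for no effect and artemisinin wells for full effect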; conditions: P. falciparum HB3 in erythrocytes, SYBR Green DNA, 72 h; at 28.5 µM (top of the series) unless noted
How it was run: as §1

[14] = Ebola virus entry assay, blue channel fluorescence; remark: listed apart in the source
[15] = Ebola virus entry assay, blue channel (ratio component)
[16] = qHTS assay for cell viability of HEK293 cells (AID 743288; active = well fitted curve in the direction sought with a large enough effect; an effect the other way counts as inactive or inconclusive; also: % is scaled to controls: 0 for no effect and ±100 for the full control effect; nearly all actives have a fitted effect of over 50% in size); conditions: ATP luminescence (CellTiter-Glo), 18 h; max response: stronger effect = lower value
How it was run: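 The Tox21 protocol used parental HEK293 cells treated for 18 h at 37 C with compounds delivered by pintool; ATP-coupled luminescence after 30 min at room temperature gave viability.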

[17] = qHTS assay for cell viability of the p53RE-bla HCT-116 cell line (AID 743292; active = well fitted curve in the direction sought with a large enough effect; an effect the other way counts as inactive or inconclusive; also: % is scaled to controls: 0 for no effect and ±100 for the full control effect; nearly all actives have a fitted effect of over 55% in size); conditions: p53RE-bla HCT-116 viability, ATP luminescence, 16 h; series mostly up to 95 µM
How it was run: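 ATP-based luminescent viability (CellTiter-Glo, 30 min RT) after 16 h compound treatment at 37 C of p53RE-bla HCT-116 cells, seeded at 4,000 cells/well and rested 5 h before dosing.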

[18] = qHTS profiling for inhibitors of Plasmodium falciparum (3D7) proliferation (AID 743322);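 also: infected erythrocytes exposed to compound for 72 h before lysis; 100% = DMSO vehicle wells and 0% = 0.29 µM artemisinin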; conditions: P. falciparum 3D7 proliferation; at 28.7 µM (top of the series)
How it was run: as §1

[19] = qHTS profiling for inhibitors of Plasmodium falciparum (DD2) proliferation (AID 743323); conditions: lower = more inhibition; at 28.7 µM (top of the series)
How it was run: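 Parasite proliferation measured via DNA-dye fluorescence, as uninfected erythrocytes lack DNA. Cultures at 0.3% parasitemia and 2.5% hematocrit incubated 72 h with compound; signal scaled between vehicle and 0.29 uM artemisinin wells.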

[20] = qHTS profiling for inhibitors of Plasmodium falciparum (HB3) proliferation (AID 743324; active = well fitted curve in the direction sought with a large enough effect; an effect the other way counts as inactive or inconclusive;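 also: 100% = DMSO vehicle wells and 0% = artemisinin-treated control wells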); conditions: Plasmodium falciparum HB3 blood-stage proliferation; at 28.7 µM (top of the series)
How it was run: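 P. falciparum HB3 grown in erythrocytes (0.3% parasitemia, 2.5% hematocrit final) with compound for 72 h at 37 C, 5% CO2. Parasite DNA detected by SYBR Green after saponin/triton lysis overnight; normalized to 0.29 uM artemisinin and DMSO.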
For efficacy in this document: 0% is about no effect.

C#C[C@]1(O)CC[C@H]2[C@@H]3CCC4=Cc5oncc5C[C@]4(C)[C@H]3CC[C@@]21C
active: AC50 [5] 7.94 µM | AC50 [6] 6.31 µM | AC50 [8] 6.31 µM
inactive: efficacy [1] 22.7% | outcome [2] | outcome [3] | outcome [4] | outcome [7]

O=C1CC[C@@]2(O)[C@H]3Cc4ccc(O)c5c4[C@@]2(CCN3CC2CC2)[C@H]1O5
113%: parasite growth remaining, % of DMSO control (lower = more inhibition) [11]
64.4%: parasite growth, % of control (lower = inhibition) [12]
94.1%: parasite growth, % of DMSO control [10]
83.3%: growth, % of control [13]
inactive: max response [9] 19% | efficacy [1] -27.7% | outcome [2] | outcome [3] | outcome [4] | outcome [5] | outcome [6] | outcome [7] | outcome [14] | outcome [8] | outcome [15]

CN(C)CC[C@@H](c1ccc(Br)cc1)c1ccccn1
inactive: efficacy [1] 34.2% | outcome [2] | outcome [3] | outcome [4] | outcome [6] | outcome [7]
active: AC50 [5] 39.8 µM | AC50 [8] 39.8 µM

CCC(C)(C)C(=O)O[C@H]1C[C@@H](C)C=C2C=C[C@H](C)[C@H](CC[C@@H]3C[C@@H](O)CC(=O)O3)[C@H]21
active: AC50 [6] 7.08 µM | AC50 [8] 7.08 µM
inactive: efficacy [1] 37.4% | outcome [2] | outcome [3] | outcome [4] | outcome [5] | outcome [7] | outcome [15]

CC(C)C(=O)Nc1ccc([N+](=O)[O-])c(C(F)(F)F)c1
91%: parasite growth remaining, % of DMSO control (lower = more inhibition) [11]
inactive: efficacy [1] -18.2% | outcome [2] | outcome [3] | outcome [4] | outcome [5] | outcome [6] | outcome [7] | outcome [14] | outcome [8] | outcome [15]
88.5%: growth, % of control [13]
69.2%: parasite growth, % of control (lower = inhibition) [12]
93%: parasite growth, % of DMSO control [10]

CCCC(C)(COC(N)=O)COC(=O)NC(C)C (stereo unspecified)
93%: parasite growth, % of DMSO control [10]
91%: parasite growth remaining, % of DMSO control (lower = more inhibition) [11]
119%: parasite growth, % of control (lower = inhibition) [12]
inactive: max response [9] 10.4% and -6.54% | max response [16] -8.51% and -1.5% | Potency [17] | efficacy [1] 22.1% | outcome [2] | outcome [3] | outcome [4] | outcome [5] | outcome [6] | outcome [7] | outcome [14] | outcome [8] | outcome [15]
100%: growth, % of control [13]

CN/C(=C\[N+](=O)[O-])NCCSCc1ccc(CN(C)C)o1
inactive: efficacy [1] -12.5% | outcome [2] | outcome [3] | outcome [4] | outcome [5] | outcome [6] | outcome [7] | outcome [14] | outcome [8] | outcome [15]

O=NN(CCCl)C(=O)NCCCl
83.1%: growth, % of control [13]
150%: parasite growth, % of control (lower = inhibition) [12]
inactive: efficacy [1] -15% | outcome [2] | outcome [3] | outcome [4] | outcome [5] | outcome [6] | outcome [7] | outcome [14] | outcome [8] | outcome [15]
95.8%: parasite growth, % of DMSO control [10]
102%: parasite growth remaining, % of DMSO control (lower = more inhibition) [11]

O=C(OC1C[C@H]2CC[C@@H](C1)[N+]21CCCC1)C(O)(c1ccccc1)c1ccccc1 (stereo partly specified)
30.4%: parasite growth, % of control (lower = inhibition) [12]
48.3%: parasite growth remaining, % of DMSO control (lower = more inhibition) [11]
inactive: efficacy [1] 12.9% | outcome [2] | outcome [3] | outcome [4] | outcome [5] | outcome [6] | outcome [7] | outcome [14] | outcome [8] | outcome [15]
32.2%: parasite growth, % of DMSO control [10]

Oc1cn2c(n1)Nc1ccc(Cl)c(Cl)c1C2
97.7%: remaining proliferation (% of control), lower = more inhibition [20]
inactive: efficacy [1] -19.4% | outcome [2] | outcome [3] | outcome [4] | outcome [5] | outcome [6] | outcome [7] | outcome [14] | outcome [8] | outcome [15]
97.1%: activity, percent of control [19]
107%: remaining parasite growth % (stronger effect = lower value) [18]

Nc1nc(N)c2nc(-c3ccccc3)c(N)nc2n1
inactive: efficacy [1] 17.5% | outcome [2] | outcome [3] | outcome [4] | outcome [5] | outcome [6] | outcome [7] | outcome [8]

CCn1cc(C(=O)O)c(=O)c2cc(F)c(N3CCNCC3)cc21
42.3%: parasite growth, % of control (lower = inhibition) [12]
48%: parasite growth, % of DMSO control [10]
82.1%: growth, % of control [13]
inactive: efficacy [1] -31.6% | outcome [2] | outcome [3] | outcome [4] | outcome [5] | outcome [6] | outcome [7] | outcome [14] | outcome [8]
60.2%: parasite growth remaining, % of DMSO control (lower = more inhibition) [11]

CNC(=O)c1cc(Oc2ccc(NC(=O)Nc3ccc(Cl)c(C(F)(F)F)c3)cc2)ccn1
active: AC50 [5] 39.8 µM | AC50 [8] 35.5 µM
inactive: efficacy [1] 20.4% | outcome [2] | outcome [3] | outcome [4] | outcome [6] | outcome [7]

CC[C@H](C)C(=O)O[C@H]1C[C@@H](C)C=C2C=C[C@H](C)[C@H](CC[C@@H]3C[C@@H](O)CC(=O)O3)[C@H]21
inactive: efficacy [1] 16.1% | outcome [2] | outcome [3] | outcome [4] | outcome [5] | outcome [6] | outcome [7] | outcome [8] | outcome [15]

CCN(C)C(=O)Oc1cccc([C@H](C)N(C)C)c1
92%: parasite growth, % of DMSO control [10]
82.1%: growth, % of control [13]
inactive: efficacy [1] 11.7% | outcome [2] | outcome [3] | outcome [4] | outcome [5] | outcome [6] | outcome [7] | outcome [14] | outcome [8] | outcome [15]
69.6%: parasite growth, % of control (lower = inhibition) [12]

CC(COc1ccccc1)N(CCCl)Cc1ccccc1 (stereo unspecified)
active: AC50 [5] 28.2 µM | AC50 [6] 17.8 µM | AC50 [8] 17.8 µM
91.2%: growth, % of control [13]
inactive: max response [9] 3.46% | efficacy [1] 44% | outcome [2] | outcome [3] | outcome [4] | outcome [7] | outcome [14]

CC(=O)[C@]1(O)Cc2c(O)c3c(c(O)c2[C@@H](O[C@H]2C[C@H](N)[C@H](O)[C@H](C)O2)C1)C(=O)c1ccccc1C3=O
active: AC50 [5] 14.1 µM | AC50 [6] 12.6 µM | AC50 [8] 12.6 µM
inactive: efficacy [1] 27.8% | outcome [2] | outcome [3] | outcome [4] | outcome [7]
